Publication PMC5700166
Substitutions are numbered along the chain they refer to.

What was measured:
Test in all cases: protein-binding microarray (PBM); PBM: ~300 nM protein, 6 mM HEPES pH 7.8, 80 mM KCl, 0.5 mM EDTA, 0.5 mM EGTA, 6% glycerol, 35 ng/ul poly-dIdC, 1% milk, 1 h, room temperature; Ap Aiptasia and Nv Nematostella (sea anemones) / Co Capsaspora / Aq Amphimedon (sponge) / Dm Drosophila / Hu human; RHD is the Rel homology domain; high values mean tight binding
Conditions in all cases: dsDNA, one strand shown
GST-Ap-NF-kB RHD = biological target: T1, GST-Ap-NF-kB RHD (Exaiptasia pallida (Aiptasia), UniProt A0A913YAJ5 2-422)
T1 sequence: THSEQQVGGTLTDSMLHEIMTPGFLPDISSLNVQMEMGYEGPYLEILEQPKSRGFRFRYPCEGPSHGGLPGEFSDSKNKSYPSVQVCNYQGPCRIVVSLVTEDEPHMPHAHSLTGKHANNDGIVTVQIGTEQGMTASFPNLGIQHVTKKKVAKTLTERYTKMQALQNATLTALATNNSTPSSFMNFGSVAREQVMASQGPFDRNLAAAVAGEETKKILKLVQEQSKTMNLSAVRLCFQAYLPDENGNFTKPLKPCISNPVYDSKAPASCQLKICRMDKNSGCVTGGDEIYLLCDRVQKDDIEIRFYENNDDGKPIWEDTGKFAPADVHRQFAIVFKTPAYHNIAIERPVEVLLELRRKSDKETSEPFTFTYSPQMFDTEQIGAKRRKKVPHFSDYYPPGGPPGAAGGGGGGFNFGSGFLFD

[1] = biological target: T2, GST-Nv-NF-kB (Cys allele) (Nematostella vectensis, UniProt E5G601 2-411)
T2 sequence: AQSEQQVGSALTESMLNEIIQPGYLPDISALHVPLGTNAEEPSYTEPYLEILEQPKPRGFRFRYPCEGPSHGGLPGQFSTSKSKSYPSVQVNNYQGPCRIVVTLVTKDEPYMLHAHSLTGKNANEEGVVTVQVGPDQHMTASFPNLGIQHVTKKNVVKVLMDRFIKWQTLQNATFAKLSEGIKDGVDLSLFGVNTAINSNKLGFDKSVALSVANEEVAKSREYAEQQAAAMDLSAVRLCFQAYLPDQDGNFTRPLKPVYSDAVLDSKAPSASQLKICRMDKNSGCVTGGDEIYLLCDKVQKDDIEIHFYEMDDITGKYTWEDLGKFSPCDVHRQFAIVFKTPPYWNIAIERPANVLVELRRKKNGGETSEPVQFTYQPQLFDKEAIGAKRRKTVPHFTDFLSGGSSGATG

[2] = biological target: T3, GST-Nv-NF-kB (Ser allele) (Nematostella vectensis, UniProt A7UNT2 2-411)
T3 sequence: T2 sequence with Q21R, C66S, S207N, E215Q, V217A, E225K, A268E, D399E

GST-Co-NF-kB = biological target: T4, GST-Co-NF-kB (Capsaspora owczarzaki, UniProt F1ARL5 200-546)
T4 sequence: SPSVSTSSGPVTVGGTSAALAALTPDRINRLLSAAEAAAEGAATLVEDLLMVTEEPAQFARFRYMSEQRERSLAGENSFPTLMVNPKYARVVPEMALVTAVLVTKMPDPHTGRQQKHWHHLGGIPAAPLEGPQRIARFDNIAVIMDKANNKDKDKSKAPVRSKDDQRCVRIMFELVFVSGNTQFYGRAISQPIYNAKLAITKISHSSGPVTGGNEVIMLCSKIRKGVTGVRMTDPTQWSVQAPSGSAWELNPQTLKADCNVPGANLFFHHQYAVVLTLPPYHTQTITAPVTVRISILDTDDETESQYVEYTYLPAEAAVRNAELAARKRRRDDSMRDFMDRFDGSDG

GST-Dm-Relish = biological target: T5, GST-Dm-Relish (Drosophila melanogaster, UniProt Q94527 99-473)
T5 sequence: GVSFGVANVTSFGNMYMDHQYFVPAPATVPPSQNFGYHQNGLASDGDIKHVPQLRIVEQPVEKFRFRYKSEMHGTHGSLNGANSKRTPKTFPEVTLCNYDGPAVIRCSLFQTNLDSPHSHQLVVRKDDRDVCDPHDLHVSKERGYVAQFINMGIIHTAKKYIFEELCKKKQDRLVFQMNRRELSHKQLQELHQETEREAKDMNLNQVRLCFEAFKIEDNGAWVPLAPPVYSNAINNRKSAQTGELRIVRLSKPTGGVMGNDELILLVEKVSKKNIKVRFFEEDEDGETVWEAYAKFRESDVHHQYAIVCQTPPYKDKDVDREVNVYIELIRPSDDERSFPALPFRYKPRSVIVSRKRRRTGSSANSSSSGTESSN

GST-Aq-NF-kB = biological target: T6, GST-Aq-NF-kB (Amphimedon queenslandica, UniProt A9Y5G7 2-389)
T6 sequence: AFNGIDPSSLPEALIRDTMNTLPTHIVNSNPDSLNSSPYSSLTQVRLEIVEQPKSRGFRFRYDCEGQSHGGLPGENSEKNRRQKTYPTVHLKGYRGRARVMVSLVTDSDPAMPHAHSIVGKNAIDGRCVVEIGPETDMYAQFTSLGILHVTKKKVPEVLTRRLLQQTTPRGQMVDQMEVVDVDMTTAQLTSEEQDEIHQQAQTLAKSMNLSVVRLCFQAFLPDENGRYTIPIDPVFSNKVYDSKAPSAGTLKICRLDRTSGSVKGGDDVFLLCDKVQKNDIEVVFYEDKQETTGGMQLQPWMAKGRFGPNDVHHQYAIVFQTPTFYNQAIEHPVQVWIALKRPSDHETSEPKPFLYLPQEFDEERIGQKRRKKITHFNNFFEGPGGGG

GST-Hu-p50 = GST-Hu-p50 (Homo sapiens, UniProt P19838 7-356)
Sequence of GST-Hu-p50 (P19838 7-356): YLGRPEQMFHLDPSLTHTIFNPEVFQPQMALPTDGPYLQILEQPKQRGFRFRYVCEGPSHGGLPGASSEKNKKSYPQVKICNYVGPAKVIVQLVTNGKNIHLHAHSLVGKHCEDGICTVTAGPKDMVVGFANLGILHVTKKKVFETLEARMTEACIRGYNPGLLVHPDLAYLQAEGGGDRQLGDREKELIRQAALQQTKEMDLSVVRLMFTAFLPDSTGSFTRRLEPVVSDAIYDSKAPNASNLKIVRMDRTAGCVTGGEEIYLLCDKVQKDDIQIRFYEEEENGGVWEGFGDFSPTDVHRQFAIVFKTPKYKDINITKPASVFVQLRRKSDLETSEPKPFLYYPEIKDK

| Sequence | binding signal (GST-Ap-NF-kB RHD) | binding signal [1] | binding signal [2] | binding signal (GST-Co-NF-kB) | binding signal (GST-Dm-Relish) | binding signal (GST-Aq-NF-kB) | binding signal (GST-Hu-p50) |
| --- | --- | --- | --- | --- | --- | --- | --- |
| CCGATTAACATCAGGGTAATACCTGATGTTAATCGGGTCTTGATTCGCTTGACGCTGCTG | 4.26 z-score | 5.72 z-score | 3.69 z-score | 2.23 z-score | 3.92 z-score | 7.45 z-score | 2.82 z-score |
| CCGATTAACATCAAGTTTCCCCATGATGTTAATCGGGTCTTGATTCGCTTGACGCTGCTG | 6.19 z-score | 6.87 z-score | 9.07 z-score | 9.1 z-score | 2.4 z-score | 5.26 z-score | 5.62 z-score |
| CCGATTAACATCAAGGATCCCCCTGATGTTAATCGGGTCTTGATTCGCTTGACGCTGCTG | 8.01 z-score | 6.51 z-score | 6.9 z-score | 5.03 z-score | 8.82 z-score | 6.4 z-score | 6.43 z-score |
| CCGATTAACATCAGGAAACCCCCTGATGTTAATCGGGTCTTGATTCGCTTGACGCTGCTG | 11.2 z-score | 10.1 z-score | 9.07 z-score | 3.13 z-score | 10.1 z-score | 10.5 z-score | 8.19 z-score |
| CCGATTAACATCATAAACCCCCATGATGTTAATCGGGTCTTGATTCGCTTGACGCTGCTG | 5.78 z-score | 4.95 z-score | 5.67 z-score | 2.59 z-score | 7.12 z-score | 4.77 z-score | 6.3 z-score |
| CCGATTAACATCAGGGTTTTACCTGATGTTAATCGGGTCTTGATTCGCTTGACGCTGCTG | 2.62 z-score | 3.71 z-score | 4.37 z-score | 2.01 z-score | 6.46 z-score | 6.12 z-score | 3.39 z-score |
| CCGATTAACATCAGGGGAACCCATGATGTTAATCGGGTCTTGATTCGCTTGACGCTGCTG | 7.48 z-score | 5.77 z-score | 6.55 z-score | 4.47 z-score | 8.55 z-score | 4.7 z-score | 4.58 z-score |
| CCGATTAACATCACCCATTTCCCTGATGTTAATCGGGTCTTGATTCGCTTGACGCTGCTG | 2.51 z-score | 3.07 z-score | 3.99 z-score | 3 z-score | 1.35 z-score | 2.52 z-score | 2.57 z-score |
| CCGATTAACATCAGGGGGTGGGATGATGTTAATCGGGTCTTGATTCGCTTGACGCTGCTG | 2.8 z-score | 2.48 z-score | 3.52 z-score | 3.22 z-score | 3.58 z-score | 3.34 z-score | 3.07 z-score |
| CCGATTAACATCAGGGGATTTGATGATGTTAATCGGGTCTTGATTCGCTTGACGCTGCTG | 6.34 z-score | 6.28 z-score | 8.85 z-score | 2.37 z-score | 4.27 z-score | 4.26 z-score | 6.12 z-score |
| CCGATTAACATCACCCCATCCCCTGATGTTAATCGGGTCTTGATTCGCTTGACGCTGCTG | 4.19 z-score | 2.64 z-score | 4.17 z-score | 2.99 z-score | 2.37 z-score | 3.17 z-score | 3.3 z-score |
| CCGATTAACATCACGTGATTCCCTGATGTTAATCGGGTCTTGATTCGCTTGACGCTGCTG | 2.22 z-score | 2.38 z-score | 2.58 z-score | 1.63 z-score | 8.61 z-score | 3.33 z-score | 1.11 z-score |
| CCGATTAACATCAGATTCCCCCATGATGTTAATCGGGTCTTGATTCGCTTGACGCTGCTG | 8.01 z-score | 7.43 z-score | 8.63 z-score | 8.94 z-score | 5.21 z-score | 5.82 z-score | 6.7 z-score |
| CCGATTAACATCACGTACTCCCCTGATGTTAATCGGGTCTTGATTCGCTTGACGCTGCTG | 4.07 z-score | 2.77 z-score | 3.43 z-score | 2.99 z-score | 4 z-score | 2.92 z-score | 2.83 z-score |
| CCGATTAACATCAGAGAATTCCCTGATGTTAATCGGGTCTTGATTCGCTTGACGCTGCTG | 5.32 z-score | 7.57 z-score | 7.07 z-score | 2.8 z-score | 4.51 z-score | 6.73 z-score | 5.27 z-score |
| CCGATTAACATCAGATTTTCCCCTGATGTTAATCGGGTCTTGATTCGCTTGACGCTGCTG | 8 z-score | 8.78 z-score | 11 z-score | 9.39 z-score | 4.94 z-score | 7.27 z-score | 6.35 z-score |
| CCGATTAACATCAGGAATATCCCTGATGTTAATCGGGTCTTGATTCGCTTGACGCTGCTG | 2.84 z-score | 3.66 z-score | 2.12 z-score | 1.54 z-score | 2.78 z-score | 6.03 z-score | 3.26 z-score |
| CCGATTAACATCAGGGGGAGTAATGATGTTAATCGGGTCTTGATTCGCTTGACGCTGCTG | 5.68 z-score | 4.54 z-score | 5.56 z-score | 6.83 z-score | 3.45 z-score | 4.18 z-score | 5.72 z-score |
| CCGATTAACATCAGGGGGAATTATGATGTTAATCGGGTCTTGATTCGCTTGACGCTGCTG | 7.99 z-score | 9.53 z-score | 10.6 z-score | 9.25 z-score | 7.03 z-score | 7 z-score | 7.24 z-score |
| CCGATTAACATCAAGGGGGTACCTGATGTTAATCGGGTCTTGATTCGCTTGACGCTGCTG | 5.62 z-score | 3.48 z-score | 4.15 z-score | 2.65 z-score | 3.15 z-score | 3.5 z-score | 3.89 z-score |
| CCGATTAACATCAGATTTCCCCATGATGTTAATCGGGTCTTGATTCGCTTGACGCTGCTG | 7.4 z-score | 8.26 z-score | 9.52 z-score | 8.5 z-score | 3.76 z-score | 5.45 z-score | 6.16 z-score |
| CCGATTAACATCACTAAATCCCCTGATGTTAATCGGGTCTTGATTCGCTTGACGCTGCTG | 6.91 z-score | 7.06 z-score | 9.63 z-score | 3.45 z-score | 6.49 z-score | 5.34 z-score | 6.6 z-score |
| CCGATTAACATCAAAAGTCCCCTTGATGTTAATCGGGTCTTGATTCGCTTGACGCTGCTG | 8.69 z-score | 9.23 z-score | 8.99 z-score | 3.35 z-score | 9.45 z-score | 7.89 z-score | 7.27 z-score |
